Screening data as filed in PubChem BioAssay.
AMA1-RON2 inh – AMA1-RON2 (P. falciparum) interaction inhibition; Potency, µM (titrated, usually from 58.2 µM), without a hit: at the highest dose activity change, negative = inhibition, most hits filed as inhibitors; AID 720542; 360,000 compounds, 0.2% hits; AlphaScreen AMA1-biotinylated RON2 peptide binding;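 further: 0% = vehicle wells and -100% = peptide control; nearly all actives have a fitted effect of over 45% in size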
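AMA1 (3D7) with his tag at 25 nM final met compounds first, then biotinylated RON2 peptide at 25 nM; detection used donor plus acceptor beads, 10 µg/mL apiece, read by AlphaScreen after 30 min at room temperature.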
Pf growth 48h – P. falciparum growth inhibition at 48 hours (one generation). P. falciparum luciferase growth in erythrocytes, 48 h. Potency, µM (highest dose often 28.7 µM), for the others: top-dose activity change, negative = inhibition, most hits filed as inhibitors. 310,000 compounds, 5.9% hits. AID 504832; further: on the % scale 0 is the no-effect control and ±100 the full control effect
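Compounds are pin-transferred into medium, infected erythrocytes (2% hematocrit, 0.1% parasitemia final) are added, and plates sit one parasite generation at 37 C in 5% CO2. Detection reagent is then added and luminescence measured.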
SARS PLpro yeast – SARS-CoV PLP inhibition in yeast; 330,000 compounds, 0.19% hits; S. cerevisiae expressing SARS-CoV PLpro, growth rescue; Potency, µM (series often up to 32.9 µM), for the others: top-dose activity, positive = growth rescue, most hits filed as activators; AID 485353; calls by dose curve; further: 0% is about no effect; nearly all actives have a fitted effect of over 55% in size
NS1 function inh – inhibitors of influenza NS1 protein function; AID 2326; 270,000 compounds, 0.4% hits; Potency, µM (series often up to 46.1 µM), for the others: at the highest dose activity, positive = more growth; calls by dose curve; further: actives are rising curves; nearly all actives have a fitted effect of over 50% in size
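Growth recovery, yeast-based: influenza A NS1 expressed in S. cerevisiae causes slow growth, and suppressors are detected by OD600. The parent strain without NS1 is used as positive control.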
HCV inh – HCV inhibition; Huh7.5.1 HCVcc-Cre infection, luciferase reporter, 44 h; Potency, µM (series often up to 41.8 µM), inactives show at the highest dose activity change, negative = inhibition, most hits filed as inhibitors; 340,000 compounds, 3.4% hits; further: on the % scale 0 is the no-effect control and ±100 the full control effect
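Cells (1,000/well) were plated 4 h before compound, then infected with HCVcc-Cre virus (~0.5 moi). After 44 h further culture, infection was read as luciferase luminescence following a 15 min substrate incubation at room temperature.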
Pf growth 96h – P. falciparum growth inhibition at 96 hour, primary screen for plastid delayed-death inhibitors; P. falciparum luciferase reporter growth, 96 h; Potency, µM (series often up to 28.7 µM), without a hit: at the top dose activity change, negative = inhibition, most hits filed as inhibitors; 320,000 compounds, 6.9% hits; further: on the % scale 0 is the no-effect control and ±100 the full control effect
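P. falciparum expressing integrated firefly luciferase grown in erythrocytes (2% hematocrit, 0.05% parasitemia final) with compounds for 96 hours at 37 C, 5% CO2. Growth inhibition read as loss of luminescence after adding luciferase detection reagent.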
Numbers without * were called inactive; i = inactive; u = inconclusive; x = not tested or not shown; ! = not active in a repeat. A selection: hits, their analogues and other compounds. The true share with any hit is near 12%. Unless noted, the call rests on the fitted dose curve; in most records, active means well fitted curve in the direction sought with a large enough effect; inconclusive means small, poorly fitted or top-dose-only effect, or another doubt; inactive means no such curve, though single readings can be large; an effect the other way counts as inactive or inconclusive. Potency means the concentration at half of the fitted maximal effect.

SMILES	AMA1-RON2 inh	Pf growth 48h	SARS PLpro yeast	NS1 function inh	HCV inh	Pf growth 96h
COc1ccc(-c2noc(CCC(=O)N3CCN(c4ccc(C(F)(F)F)cc4)CC3)n2)cc1	0.0%	x	5.6%	x	-73.9%	x
CCC(CC)NC(=O)c1oc2ccccc2c1COc1ccccc1	-4.1%	6.57µM*	26.3%	14.8%	u	4.15µM*
CCOC(=O)c1csc(NC(=O)c2ccc(OCC)cc2)n1	2.3%	i	-4.0%	-5.8%	2.51µM*	467.8%
CS(=O)(=O)c1ccc(NC(=O)c2cccc(S(=O)(=O)N3CCN(Cc4ccccc4)CC3)c2)cc1	-10.3%	u	2.4%	4.0%	10µM*	9.28µM*
Cc1ccc(/C(O)=C/C(=O)C(=O)NC23CC4CC(CC(C4)C2)C3)cc1	25.8%	4.1%	0.0%	5.7%	-18.7%	0.0%
COc1cc2c(cc1OC)C(C)N(C(=O)Nc1cc(C)cc(C)c1)CC2 (centres undefined)	-1.8%	u	-0.8%	-3.9%	-24.4%	u
O=C(NCc1ccncc1)C1CCN(S(=O)(=O)c2cccc(C(F)(F)F)c2)CC1	9.8%	-3.7%	2.0%	18.2%	6.9%	u
O=C1C=C(c2cccc(Cl)c2)C[C@@H](c2ccc3c(c2)OCO3)C1	-17.8%	u	-1.8%	x	u	u
CCOC(=O)c1c(C)oc2c1cc(O)c1ccccc12	-7.0%	120.5%	2.7%	-5.6%	31.6µM*	-1.9%
C[C@H](CO)N1C[C@H](C)[C@@H](CN(C)S(=O)(=O)c2ccccc2)OCCCC[C@H](C)Oc2ccc(NC(=O)CCC(F)(F)F)cc2C1=O	-10.3%	x	x	x	x	x
Cc1cc(C)cc(NC(=O)C2CCCN(S(=O)(=O)c3cnc[nH]3)C2)c1 (centres undefined)	0.6%	2.4%	-0.9%	-3.8%	4.2%	3.29µM*
NC(=O)c1cccc(C(N)=O)n1	-9.1%	7.5%	-6.4%	x	6.2%	8.28µM*
CC(C)N(C(=O)CSc1nnc(NC(=O)C2CCC2)s1)C(C)C	-4.6%	6.57µM*	2.0%	-8.2%	0.6%	u
CN1CCN(Cc2nc3ccccc3c(=O)n2Cc2nc(-c3cccc([N+](=O)[O-])c3)cs2)CC1	-23.8%	u	-6.7%	x	2.51µM*	2.33µM*
O=C1CC(c2ccccc2)c2cccc(F)c21 (centres undefined)	2.3%	11.6%	-0.2%	8.2%	18.9%	23.9%
CCC(C)Sc1cccc(-c2nc3ccc(C)cn3c2NC2CCCCC2)c1 (centres undefined)	-24.8%	8.28µM*	-0.9%	x	-9.3%	13.1µM*
CC(C)(O)C(=O)NNC(=S)Nc1ccc(F)c(Cl)c1	72.4%	4.5%	3.2%	x	0.6%	30.9%
O=C(O)c1cc(-c2ccccc2)nn1CC1CC(c2cccc([N+](=O)[O-])c2)=NO1 (centres undefined)	0.0%	x	x	x	3.0%	x
O=[N+]([O-])c1cccc(NC(=S)Nc2nc(-c3ccc(Cl)cc3Cl)cs2)c1	x	5.86µM*	1.1%	16.5%	x	0.0%
CCN(CC)S(=O)(=O)c1cccc(NC(=O)CCNC(=O)c2ccc([N+](=O)[O-])cc2)c1	-2.6%	u	3.1%	-41.9%	u	-5.9%
CCCc1cc(=O)oc2c(C)c(OCC(=O)NC3CCN(Cc4ccccc4)CC3)ccc12	-2.8%	u	3.8%	-8.3%	6.31µM*	13.1µM*
CCn1c(=O)n(CC)c2cc(N3CCCC3)c(NC(=O)c3cccc(Cl)c3)cc21	-4.1%	u	-8.9%	1.2%	6.31µM*	11.7µM*
CCCCN(CC)Cc1c(C)[nH]c2c(ccc3ccccc32)c1=O	6.5%	u	0.7%	5.7%	-6.0%	-10.0%
C=CCNc1nc(NCc2ccccc2)c(C#N)c2c1CN(C)CC2	0.0%	u	-3.2%	-7.3%	17.8µM*	26.6%
CN(C)c1ccc(/C=N/N=C(N)N)cc1[N+](=O)[O-]	-4.2%	2.08µM*	0.1%	1.0%	0.5%	281.1%
SMILES	AMA1-RON2 inh	Pf growth 48h	SARS PLpro yeast	NS1 function inh	HCV inh	Pf growth 96h
OCCNC(=S)c1ccccc1	12.0%	17.4%	0.3%	-1.7%	4.5%	69.2%
COC(=O)C1=C(C)OC(N)=C(C#N)C12C(=O)Nc1ccccc12 (centres undefined)	-4.0%	32.6%	1.2%	4.3%	5.7%	3.2%
COc1cccc2c1C(=O)c1c(O)c3c(c(O)c1C2=O)C[C@](O)(C(=O)CO)C[C@@H]3O[C@H]1C[C@H](N)[C@@H](O)[C@H](C)O1	x	-9.6%	x	x	x	-9.8%
COC(=O)[C@H](CC(C)C)NS(=O)(=O)N(Cc1ccccc1)[C@@H](CC(C)C)C(=O)OC	7.5%	8.28µM*	-2.9%	x	-1.5%	u
CCOC(=O)[C@H]1[C@H]2COc3ccc(C)cc3[C@@H]2N2C(=O)CN(C)C(=O)[C@@]12C	6.0%	x	x	x	12.5%	x
Cc1ccc(S(=O)(=O)Nc2cccc(C(=O)NC3CCN(Cc4ccccc4)CC3)c2)cc1F	-28.2%	u	6.5%	x	u	u
COc1cccc2c1C(=O)c1c(O)c3c(c(O)c1C2=O)C[C@@](O)(C(=O)CO)C[C@@H]3O[C@H]1C[C@H](N)[C@@H](O)[C@H](C)O1	2.5%	x	x	x	u	x
CO/N=C/c1ccc(N2CCN(C(=O)c3cccc(C(F)(F)F)c3)CC2)c([N+](=O)[O-])c1	u	u	-7.2%	-2.1%	u	u
CN(Cc1c(O)ccc2c1oc(=O)c1ccccc12)C1CCCCC1	21.2µM*	5.22µM*	-0.6%	5.9%	-12.6%	u
COc1cccc(-c2cn(C[C@H]3CC[C@@H]([C@@H]4CC[C@H](Cn5cc(-c6cccc(OC)c6)nn5)O4)O3)nn2)c1	-6.8%	u	-3.4%	-14.3%	-11.1%	7.38µM*
CCN1CCN(C(=O)c2ccc3c(c2)S(=O)(=O)c2ccccc2C3=O)CC1	-0.4%	20.1%	-1.6%	x	3.4%	-23.2%
COc1ccc(-c2n[nH]c(C(F)(F)F)c2-c2cc3ccccc3o2)c(O)c1	57.6%	2.08µM*	-46.5%	-64.9%	11.2µM*	16.5%
Cn1c2c(c(=O)n(C)c1=O)C1(C(=O)Nc3ccccc31)C(C#N)=C(N)O2 (centres undefined)	11.8%	10.4µM*	-12.9%	-15.1%	6.7%	8.28µM*
O=C(Nc1sccc1C(=O)N1CCOCC1)c1cccnc1	-0.6%	36.4%	16.5%	4.6%	3.2%	3.29µM*
Cn1nc(C(=O)OCC(=O)Nc2cccc(S(=O)(=O)N3CCCC3)c2)c2ccccc2c1=O	-2.2%	11.7µM*	1.3%	-33.1%	22.3%	-11.9%
Cn1ccnc1Sc1nc(Nc2cccc(Cl)c2)nc(N2CCOCC2)n1	5.5%	8.28µM*	1.3%	-117.2%	8.3%	x
Cc1ccc(S(=O)(=O)Nc2cc(C)c(O)c(Sc3n[nH]c(C)n3)c2)cc1	24.5%	-15.9%	0.8%	15.7%	-2.3%	1.8%
COc1cccc(-c2nc(CS(=O)(=O)CC(=O)NCCc3ccc(OC)cc3OC)c(C)o2)c1	-7.7%	u	1.0%	-8.2%	u	5.4%
N[C@@H](CSCCCO)C(=O)O	x	-1.1%	x	x	x	0.0%
